Key:
Details in all cases: concentration: 1 μM, replicates: in singlicate; n = 1
IRAK3 = test system: IRAK3
IRAK4 = test system: IRAK4
ITK = test system: ITK
[1] = test system: JAK1(JH1domain-catalytic)
[2] = test system: JAK1(JH2domain-pseudokinase)
[3] = test system: JAK2(JH1domain-catalytic)
[4] = test system: JAK3(JH1domain-catalytic)
JNK1 = test system: T1, JNK1
T1 construct: gene MAPK8

JNK2 = test system: T2, JNK2
T2 construct: gene MAPK9

JNK3 = test system: T3, JNK3
T3 construct: gene MAPK10

KIT-autoinhibited = test system: KIT-autoinhibited
KIT = test system: KIT
LATS1 = test system: LATS1
LATS2 = test system: LATS2
LCK = test system: LCK
LIMK1 = test system: LIMK1
LIMK2 = test system: LIMK2
LKB1 = test system: T4, LKB1
T4 construct: gene STK11

LOK = test system: T5, LOK
T5 construct: gene STK10

LRRK2 = test system: LRRK2
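Further: KINOMEscan kinase panel screen.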

Row | SMILES | %Inh (IRAK3) [%] | %Inh (IRAK4) [%] | %Inh (ITK) [%] | %Inh [1] [%] | %Inh [2] [%] | %Inh [3] [%] | %Inh [4] [%] | %Inh (JNK1) [%] | %Inh (JNK2) [%] | %Inh (JNK3) [%] | %Inh (KIT-autoinhibited) [%] | %Inh (KIT) [%] | %Inh (LATS1) [%] | %Inh (LATS2) [%] | %Inh (LCK) [%] | %Inh (LIMK1) [%] | %Inh (LIMK2) [%] | %Inh (LKB1) [%] | %Inh (LOK) [%] | %Inh (LRRK2) [%]
1 | COc1cc2ncn(-c3cc(OCc4sccc4Cl)c(C(N)=O)s3)c2cc1OC [GSK448459] | 0 | 4 | 12 | 0 | 0 | 2 | 0 | 20 | 11 | 7 | 0 | 31 | 47 | 0 | 34 | 4 | 0 | 0 | 99.1 | 0
2 | NCC(NC(=O)c1cc(-c2cn[nH]c2)c(-c2ccnc3[nH]ccc23)s1)c1ccccc1.O=C(O)C(F)(F)F.O=C(O)C(F)(F)F (stereo not shown) [GSK1325775] | 0 | 21 | 7 | 45 | 11 | 95.7 | 100 | 40 | 7 | 12 | 0 | 26 | 59 | 91.1 | 4 | 0 | 28 | 57 | 0 | 3
3 | c1ccc(-c2n[nH]cc2-c2ccnc3ccccc23)nc1 [GW271431] | 0 | 6 | 14 | 10 | 0 | 3 | 0 | 17 | 33 | 12 | 11 | 20 | 0 | 4 | 17 | 21 | 30 | 18 | 0 | 0
4 | NS(=O)(=O)CCc1cccc(Nc2nccc(-c3c(-c4cccc(NC(=O)c5c(F)cccc5F)c4)nn4ccccc34)n2)c1 [GSK336735] | 16 | 9 | 20 | 18 | 0 | 0 | 77 | 36 | 55 | 16 | 13 | 100 | 7 | 7 | 99.6 | 67 | 9 | 1 | 99.4 | 0
5 | CNc1ncnc2[nH]ncc12 [SKF-18355] | 0 | 0 | 0 | 0 | 31 | 20 | 2 | 8 | 1 | 0 | 20 | 18 | 0 | 0 | 6 | 0 | 0 | 38 | 0 | 0
6 | N#Cc1ccc(-c2cc(-c3c[nH]nc3-c3ccccn3)ccn2)cc1 [GW693028] | 0 | 22 | 9 | 22 | 0 | 9 | 0 | 34 | 59 | 69 | 5 | 6 | 0 | 0 | 0 | 16 | 3 | 0 | 0 | 44
7 | Nc1nccc(-c2c(-c3ccc(F)cc3)ncn2C2CCN(CC(F)(F)F)CC2)n1 [SB-236560] | 0 | 0 | 0 | 0 | 0 | 0 | 29 | 63 | 91.3 | 89 | 11 | 0 | 0 | 69 | 0 | 5 | 0 | 0 | 2 | 0
8 | COC(=O)Nc1nc2cc(Oc3ccc(NC(=O)Nc4cc(F)ccc4F)cc3)ccc2[nH]1.Cl [GW701424] | 0 | 6 | 0 | 26 | 0 | 1 | 0 | 0 | 2 | 0 | 30 | 100 | 0 | 0 | 57 | 0 | 0 | 0 | 98.4 | 0
9 | Fc1ccc(-c2nn3c(OCC(F)(F)F)cccc3c2-c2ccncc2)cc1 [GW514784] | 0 | 0 | 9 | 24 | 14 | 4 | 0 | 97.6 | 99.9 | 99.9 | 0 | 24 | 41 | 0 | 7 | 0 | 0 | 9 | 0 | 19
10 | COc1cc2c(cc1OC[C@@H](O)CO)ncc1c3ccc(C#N)cc3[nH]c21 | 67 | 99.9 | 13 | 0 | 11 | 3 | 59 | 15 | 0 | 0 | 48 | 63 | 0 | 41 | 0 | 0 | 0 | 0 | 20 | 93.1
11 | C[C@@H](Oc1cc(-n2cnc3ccc(NC(=O)NC(C)(C)C)cc32)sc1C(N)=O)c1ccccc1Cl [GSK346294] | 12 | 0 | 14 | 2 | 0 | 0 | 0 | 0 | 6 | 0 | 1 | 20 | 0 | 12 | 37 | 0 | 25 | 4 | 36 | 0
12 | O=c1cc(N2CCOCC2)nc2n(Cc3cccc(F)c3)ccn12 [GSK2297430] | 0 | 1 | 0 | 8 | 0 | 2 | 0 | 21 | 13 | 0 | 0 | 10 | 0 | 0 | 23 | 9 | 5 | 0 | 0 | 31
13 | Cc1cccc(-c2nc(-c3ccc(S(C)(=O)=O)cc3)sc2-c2ccncc2)c1 | 33 | 15 | 19 | 15 | 17 | 0 | 6 | 26 | 28 | 33 | 7 | 18 | 36 | 50 | 23 | 0 | 1 | 0 | 0 | 2
14 | O=C1NC(=O)C(N2CCc3ccccc32)=C1c1cccc(Cl)c1 [SB-408010] | 0 | 0 | 15 | 14 | 0 | 0 | 0 | 41 | 34 | 29 | 0 | 13 | 0 | 10 | 10 | 0 | 0 | 0 | 0 | 9
15 | CN(C(=O)c1ccc(-c2cc(-c3c[nH]nc3-c3ccccn3)ccn2)cc1)C1CCOCC1 [GW810083] | 0 | 0 | 5 | 0 | 0 | 0 | 0 | 42 | 45 | 38 | 0 | 0 | 0 | 2 | 0 | 0 | 0 | 16 | 0 | 0
16 | CCc1nc(-c2cccc(C)c2)c(-c2ccnc(NCc3ccccc3)c2)s1 | 0 | 0 | 13 | 7 | 31 | 0 | 4 | 0 | 8 | 20 | 0 | 26 | 21 | 0 | 0 | 0 | 0 | 0 | 19 | 3
17 | Cn1ccc2ncnc(Oc3ccc(NC(=O)Nc4ccncc4)c(Cl)c3)c21 | 0 | 7 | 0 | 14 | 0 | 0 | 0 | 0 | 0 | 0 | 0 | 74 | 0 | 0 | 0 | 0 | 0 | 13 | 14 | 0
18 | Cc1cccc(-c2nc(Nc3ccc4ncsc4c3)c3ccccc3n2)n1 [GW867588] | 0 | 0 | 30 | 0 | 62 | 0 | 0 | 2 | 8 | 0 | 12 | 0 | 2 | 0 | 9 | 4 | 0 | 23 | 27 | 60
19 | O=c1cc(N2CCOCC2)nc2n(Cc3cccc(C(F)(F)F)c3)ccn12 [GSK2297543] | 0 | 0 | 9 | 2 | 0 | 0 | 0 | 0 | 10 | 0 | 2 | 13 | 0 | 0 | 22 | 0 | 7 | 10 | 0 | 0
20 | Fc1ccc(-c2ncn(CCCN3CCOCC3)c2-c2ccccn2)cc1 [SB-211742] | 1 | 0 | 0 | 0 | 0 | 0 | 0 | 20 | 0 | 0 | 0 | 0 | 10 | 0 | 28 | 0 | 0 | 33 | 8 | 0
